# Bioassay records as filed in PubChem BioAssay.
# Hits are enriched below; roughly 12% of the tested compounds scored in any of these assays.
# CHOP inhibitor – blocks CHOP induction under ER stress; CHO-K1 CHOP-promoter luciferase, tunicamycin-induced, 15-18 h; inhibition, % at 10 µM; 220,000 tested, 3.8% active; AID 2732;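 active = compounds that reduced the stress-induced luciferase reporter signal by more than about 70% of percent inhibition, limit read from the data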;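 also: 0% = tunicamycin plus vehicle and 100% = wells without tunicamycin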
# WT yeast gro inh – growth inhibition of WT yeast, mitochondrial fusion screen; inhibition, % at 10 µM; AID 1362; mitochondrial fusion phenotypic screen, WT strain; 190,000 tested, 2.1% active; in the data active = inhibition above about 58%; tested in S. cerevisiae
# L major viab – Leishmania major promastigote growth inhibition | 200,000 tested, 9% active | inhibition, % at 10 µM | Leishmania major promastigotes, resazurin fluorescence viability; in the data active = inhibition above about 50%;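 also: promastigotes grown with compound for 44 hours at 28 °C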
# Arbovirus anti – blocks arbovirus infection | arbovirus infection cell-based antiviral screen | inhibition, % at 10 µM | 200,000 tested, 0.37% active | AID 1251; in the data active = inhibition above about 30%
# Active calls of the source: *; . = not tested or not shown.
SMILES,CHOP inhibitor,WT yeast gro inh,L major viab,Arbovirus anti
COCCNc1oc(-c2ccc(Cl)cc2)nc1C#N,.,2.4,-14.7,-2.1
CCOC(=O)/C(C#N)=C/c1cc2ccccc2nc1N1CCOCC1,29.2,1.3,-2.8,-4.1
COCCNC(=O)COc1ccc(Br)cc1Cl,-5.2,-11.0,0.8,0.5
CC(C)Oc1cccc(C(=O)C2CCCN(Cc3ccc(Oc4ncccn4)cc3)C2)c1 (centres undefined),7.0,6.9,79.1*,-7.2
C#CCOCCOCCOCCNc1nc(N2CCN(C(=O)[C@H](CCC(=O)O)n3cc(C(N)CC(C)C)nn3)CC2)nc(N2CCN(C(=O)[C@H](CCC(=O)O)n3cc(C(N)CC(C)C)nn3)CC2)n1 (some centres undefined),-16.2,8.8,-8.2,4.8
Cc1c(N(C(=O)Nc2ccccc2)C2=NCC(C)S2)c(=O)n(-c2ccccc2)n1C (centres undefined),17.9,82.1*,0.8,6.9
C#CCNC(=O)C1=C[C@@H](C2CCCCC2)C[C@@H](OCc2ccc(CO)cc2)O1,-4.5,-8.2,96.2*,0.0
Cc1c(N=C2SCC(=O)N2/N=C\c2ccc(Br)cc2)c(=O)n(-c2ccccc2)n1C,8.6,17.7,76.2*,-5.6
O=C(N/N=C/c1cccc(Oc2ccccc2)c1)c1ccncc1,-5.1,-4.3,21.1,-4.5
Clc1ccc(/C=N/NC(=Nc2ccccc2)c2ccccn2)c(Cl)c1,81.1*,74.1*,15.9,6.9
OC(CNCc1ccccc1)COCc1ccc(Cl)cc1 (centres undefined),-0.6,9.3,84.4*,-6.2
c1ccc(-n2nc3c(ccc4cnnc43)[nH]2)cc1,85.5*,-1.2,1.1,1.8
CCN1C(=O)C2(C(C#N)=C(N)Oc3c2c(C)nn3-c2ccccc2)c2ccccc21 (centres undefined),7.0,.,85.5*,-17.8
CCOC(=O)C(=CNc1ccc2c(c1)nnn2-c1ccc(Cl)cc1)C(=O)OCC,78.8*,2.4,-0.9,-36.6
CC(Cc1cccnc1)NC(=O)c1ccccc1OC1CCN(S(C)(=O)=O)CC1 (centres undefined),47.1,-8.2,-5.9,2.4
CC(=O)NCCCc1nc2ccccc2n1Cc1c(F)cccc1Cl,0.2,.,.,.
Cc1ccccc1NCC(=O)c1ccc(Br)cc1,70.3*,4.2,7.0,4.6
COc1ccc2nc(NCCCNC(=O)c3cc(OC)c(OC)c(OC)c3)c(C#N)cc2c1,13.7,-20.5,10.8,3.9
CCN(CC)CCCNC(=O)c1ccc2c(SCC(=O)O)c3c(nc2c1)CCC3,6.8,15.1,-6.7,2.1
O=C(/C(Cl)=C/Nc1ccc(Br)cn1)C(F)(F)F,86.6*,13.8,-6.0,18.8
CCc1ccc(-c2nc(CN3CCC(C(=O)NCc4ccc(F)cc4)CC3)c(C)o2)cc1,63.2,30.9,0.9,20.4
CCCn1ncc(CN2CCCC(C(=O)c3cccc(OC(C)C)c3)C2)c1C (centres undefined),7.2,.,.,.
CN(C)CCCNc1oc(-c2ccc(Cl)cc2)nc1C#N,13.2,4.1,82.9*,-17.9
O=C(CSc1ncnc2c(-c3ccc(Cl)cc3)nsc12)c1ccccc1,7.7,78.2*,0.2,2.3
O=C(NCc1cccnc1)/C(=C\c1ccc(-c2ccc(Cl)c(Cl)c2)o1)S(=O)(=O)c1ccccc1,110.5*,53.5,100.3*,-40.8
SMILES,CHOP inhibitor,WT yeast gro inh,L major viab,Arbovirus anti
COc1ccccc1N=C(C)C1=C(O)CC(c2ccccc2)CC1=O (centres undefined),-28.5,2.5,53.0*,-9.8
CN1/C(=C\C=N\O)C(C)(C)c2ccccc21,17.1,-4.2,6.6,-1.5
CC1(C)CC(=O)C(C=Nc2ccc3cn[nH]c3c2)=C(O)C1,47.2,6.5,1.1,3.9
O=[N+]([O-])c1cccc2ccc(/C=C/c3ccc(F)cc3)nc12,49.2,14.9,56.6*,-2.2
O=c1cc(CN2CCN(C/C=C/c3ccccc3)CC2)c2cc(O)ccc2o1,22.3,-5.8,51.0*,1.7
CC1=NOC(=O)/C1=C\c1ccc(-c2ccc(Br)cc2)o1,-1.5,75.4*,62.0*,-22.2
CCCCn1cnc2sc3c(c2c1=N)CCCC3,17.6,-19.1,0.7,9.5
Brc1ccccc1/C=N/Nc1ccc2ccccc2n1,2.0,68.6*,40.9,39.2*
COC(=O)c1cc(NC(=O)c2c(F)c(F)c(F)c(F)c2F)cc(C(=O)OC)c1,20.3,16.1,3.4,11.8
Cc1ccc(NC(=O)CSc2nc(N)c3c4c(sc3n2)CSC(C)(C)C4)cc1,36.8,48.5,87.9*,-20.5
CCOC(=O)c1c(/N=C/N(C)C)sc(/C=N/Nc2ccccc2)c1-c1ccc(Cl)cc1,-10.8,-26.9,93.7*,-32.2
COc1ccc(S(=O)(=O)N2CCN(CCC(=O)Nc3ccc(F)cc3)CC2)cc1,25.3,-11.4,-8.7,3.2
Cc1cccc(OCC(=O)Nc2nc3ccc([N+](=O)[O-])cc3s2)c1C,57.0,65.2*,-4.3,3.8
COc1ccc(NC(=O)N2CCN(c3ccc([N+](=O)[O-])cc3)CC2)cc1OC,7.2,5.6,29.2,2.9
CN(C)CCOC(=O)CCCCCCCCC(=O)OCCN(C)C,17.6,.,.,.
